Source: ChEMBL document CHEMBL3988442, “University of Dundee, Small-Polar-MMV Screening Library” (2021)
Screen size: about 53,000 compounds; about 900 (1.7%) showed an effect of 50% or more. Shown is part of a subset that was picked to be rich in strong results.

Test system: Mycobacterium tuberculosis
Assay: Cornell - Phenotypic assay to identify agents that inhibit growth of Mycobacterium tuberculosis
Type: functional
Design: scale not given: direction of the effect not stated beside the values
Details: 10 mM as filed; unlikely as a test dose

Structure (SMILES) | Percent Effect
C=Cn1ncc(CN2CCc3nc(-c4ccncc4)nc(O)c3C2)c1C | 24.59%
COC(=O)c1ccc(Cn2cnc(C#N)n2)cc1 | 33.09%
Cc1nc(CN2CCCC(NCc3sccc3C)C2)no1 (stereo unspecified) | -19.65%
Cc1ccc(CN2CCN(CC(=O)Nc3ccc4nsnc4c3)CC2)o1 | 54.44%
Cl.N[C@@H](Cc1ccccc1)c1nnc(S(=O)(=O)Cc2ccc(Cl)cc2)o1 | -9.825%
O=C(CSC1CCCC1)N1CCN(c2ccc(-n3cncn3)nn2)CC1 | -7.169%
CCS(=O)(=O)NCCNc1cc(-n2cccc2)ncn1 | 13.54%
CC(C)(C)c1n[nH]cc1CNC1CCC(OCC(F)(F)F)CC1.Cl (stereo unspecified) | -6.883%
Cc1noc(C)c1C(=O)N[C@@H]1CCC[C@@H](Oc2ccccc2)[C@@H]1O | 50.47%
CS(=O)(=O)N1CCN(c2cc(N3CCCC3CO)ncn2)CC1 (stereo unspecified) | 0.6089%
CC(NC(=O)N1CCN(c2cccs2)CC1)c1ccc(C#N)cc1 (stereo unspecified) | 66.35%
COC(=O)C1CCN(C(=O)c2nnc3ccc(Cl)cc3n2)CC1 | 106.2%
COCCC1(CNC(=O)Nc2ccc(-n3nccn3)cc2)CCC1 | 32.79%
Cc1cc(O)cc(=O)n1CCCC(=O)Nc1n[nH]c2cccc(F)c12 | 103.9%
O=C(O)c1cccn1-c1ccc2c(c1)OCCO2 | 28.73%
NC(=O)N1CCc2ncc(CNC(=O)CC3CC3)n2CC1 | -19.97%
CC(C)Sc1ccc(C(C)Nc2nc3c(cnn3C)c(=O)[nH]2)cc1 (stereo unspecified) | 64.6%
CCn1cc(S(=O)(=O)NC(CO)Cc2c[nH]c3ccccc23)cn1 (stereo unspecified) | -1.971%
CSCCC(NC(=O)c1ccco1)C(=O)N(C)Cc1ccsc1 (stereo unspecified) | -9.579%
CC(OCC1CC1)C(=O)N1CCCN(Cc2nccn2C(C)C)CC1 (stereo unspecified) | 14.16%
Cc1nc2c(NC(CC(C)(C)C)c3cccnc3)ncnc2o1 (stereo unspecified) | -7.649%
Cc1nc(Nc2cnccn2)cc(C2CCCN(C(C)C)C2)n1 (stereo unspecified) | -5.253%
CC(C)NC(=O)N1CCCn2cnc(CO)c2C1.O=C(O)C(F)(F)F | 25.62%

Structure (SMILES) | Percent Effect
Cc1cc(C)n(CC2CCCN2CCCc2nc3ccccc3o2)n1 (stereo unspecified) | 14.18%
O=C(O)C(F)(F)F.O=C(O)C(F)(F)F.c1cnc(N2CCO[C@H]3CN(Cc4ccsc4)C[C@H]32)nc1 | 5.511%
CCCc1nnnn1CC(=O)NCc1cccc(C)c1 | 14.77%
COc1ccc(OC)c(C2CCN(C3CCOCC3)C2)c1 (stereo unspecified) | -54.14%
COc1ccc(-c2cc(C3CCCNC3)ccn2)cc1.Cl (stereo unspecified) | 13.34%
CC(C)CN1C(=O)CC(N2CCN(c3ccc(F)cc3)CC2)C1=O (stereo unspecified) | 12.43%
COc1ncc(-c2c(C#N)c(N)nc3c2CCc2[nH]ccc2-3)cn1 | 19.25%
O=C(NCC1CCCO1)Nc1nnc(C(F)(F)F)s1 (stereo unspecified) | 1.87%
COCCN1C(=O)CO[C@H]2CN(Cc3cccc(OC)c3F)C[C@@H]21 | -23.69%
CC(=O)N1C[C@@H]2CN(S(=O)(=O)C3CC3)CCO[C@@H]2C1 | -7.882%
O=C(Nc1cnn(Cc2ccc(Cl)cc2)c1)N[C@@H]1C=C[C@H](CO)C1 | 24.39%
CN1CCOC(CN(C(=O)CCc2cnn(C)c2)c2nccs2)C1 (stereo unspecified) | -11.48%
COCC(=O)N(Cc1ccc2cc[nH]c2c1)C1CC1 | 57.03%
COCCC1(CNC(=O)Nc2ccc(-n3ccnn3)cc2)CCC1 | 75.09%
CCc1c(C(=O)Nc2ccc(F)c(C(=O)NC)c2)cnn1CC(C)C | 23.68%
CCOc1cccc(COC(=O)c2cc(Cl)ccn2)n1 | 14.29%
COc1ccc(N(C(=O)c2ccccn2)C(C)C)cc1F | 9.62%
CCN(CC)C1CCN(C(=O)NCc2cccc(-n3ccnc3)c2)C1 (stereo unspecified) | 34.25%
Cc1nccn1-c1ccc(=O)n(CCNC(=O)Cc2ccccc2)n1 | 4.846%
Cc1cc(N(C)CCC(O)c2ccccc2)n2nccc2n1 (stereo unspecified) | -28.51%
Cc1nc(NC2CCCCC2)cc(C2CCCNC2)n1.Cl (stereo unspecified) | -33.64%
Cc1occc1C(=O)Nc1ccnc(OC2CCOC2)c1 (stereo unspecified) | 6.262%
COCCn1c2c(ccc1=O)CCN(C(=O)C1CC=CC1)CC2 | 18.02%

Structure (SMILES) | Percent Effect
CC[C@@H]1N(Cc2ccsc2)CCC[C@]12CCC(=O)N2C.O=C(O)C(F)(F)F | 2.508%
Cc1cc(C)c(C(=O)N(C)CCN(C)C(=O)c2[nH]c(C)cc2C)[nH]1 | 1.614%
O[C@@H]1C[C@H]2CN(Cc3ccccc3Cl)[C@H](Cc3ccccc3)CN2C1 | 13.61%
Cn1nccc1-c1cccc(CC2CCN(S(C)(=O)=O)C2)n1 (stereo unspecified) | 50.09%
O=C(CC1CCCC1)N1CCOC(c2nc(-c3ncccn3)no2)C1 (stereo unspecified) | 12.79%
NS(=O)(=O)c1cccnc1NCc1ccco1 | 9.166%
FC(F)(F)c1cc(-c2cccs2)nc(N2CCN3CCCC3C2)n1 (stereo unspecified) | 24.42%
CC(C)CCNc1nc(C(=O)NC2CC2)cs1 | 44.5%
OC(CN1CCN(CC2CCCCC2)CC1)c1ccccc1 (stereo unspecified) | 2.655%
Cn1nc(CN2CCCCC(N)C2)c2c(Cl)cccc21 (stereo unspecified) | -4.365%
CCOC(=O)Cn1c(=O)nc2n1C(=O)N(c1ccccc1)C2 | -0.8928%
CCCN(CCC)c1nc(N)nc(-c2cc(Cl)ccc2OC)n1 | 61.82%
Cc1csc(CN2CC(CO)Oc3ccccc32)n1 (stereo unspecified) | 26.95%
Cc1ccc(-c2cccc(N3CCC(NC4CCOCC4)CC3)c2)cc1 | 33.16%
CC(C)CN1CCC(c2nc3ccc(NC(C)C)cn3n2)CC1.O=C(O)C(F)(F)F.O=C(O)C(F)(F)F | 2.767%
Cc1cc(C)c(C(=O)N(C)CCN(C)C(=O)OC(C)(C)C)[nH]1 | 68.36%
Cc1ccccc1CN1CCCN(C(=O)c2ccn(C)c(=O)c2)CC1 | -39.51%
c1ccc(Cc2nc(CNC3CCOC4(CCOCC4)C3)no2)cc1 (stereo unspecified) | 8.637%
COc1ccc(CN2C[C@@H]3CC[C@H](C2)N(S(C)(=O)=O)C3)cc1 | -9.044%
CC1c2ncc(COCC3CC3)n2CCN1C(=O)c1ccnn1C (stereo unspecified) | 18.95%
CN(C)c1nc2n(c(=O)n1)CCN2C(=O)Nc1ccc(Cl)c(Cl)c1 | 104.9%
COc1ccc(Cl)cc1C(=O)N1C[C@@H](NC(=O)N(C)C)[C@H](C(C)C)C1 | -26.21%
O=C(NCc1ccnc(OCC2CC2)c1)C1COc2ccccc2O1 (stereo unspecified) | 12.77%

Structure (SMILES) | Percent Effect
Cc1nccn1Cc1nnc(C2CCCN(c3ncccn3)C2)n1C (stereo unspecified) | -33.54%
CCNC(=O)N1CCC(=Cc2ccccc2)CC1 | 31.8%
CC(CNC(=O)Nc1ccc(F)cc1-n1cccc1)N1CCOCC1 (stereo unspecified) | 31.56%
Cc1[nH]ncc1CCCNC(=O)Nc1ccc2c(c1)OC1(CCCC1)O2 | 72.51%
O=C(Nc1ccc(Br)cc1F)c1cc(CN2CCOCC2)on1 | 74.1%
O=C(O)C(F)(F)F.c1ccc(CN2CCc3ncnc(-c4ccsc4)c3CC2)nc1 | 15.9%
CS(=O)(=O)CCSCc1cc(F)cc2cccnc12 | -6.961%
CO[C@@H]1CCN(Cc2nccs2)C[C@@H]1Cc1cccc(C)c1.O=C(O)C(F)(F)F | 58.64%
CC(=O)NCCCNCc1c(C)nn(CC(C)C)c1N(C)C | 2.619%
Cn1cccc1C(CNC(=O)COc1ccc(Cl)cc1Cl)N1CCCC1 (stereo unspecified) | 27.47%
O=C(O)CN1CCOCC(Cc2ccc(Cl)cc2)C1 (stereo unspecified) | -49.54%
CCCNC(=O)C(C)n1nc(-c2ccc(C)o2)cc(N)c1=O (stereo unspecified) | 66.1%
CNc1nc2c(s1)C(c1ccccc1Cl)CC(=O)N2 (stereo unspecified) | 45.9%
CN(C)c1ncc(-c2ccncc2)c(CCNC(=O)C2CC2)n1 | 23.54%
Cc1nc(CNCC2CN(C)CCO2)cs1 (stereo unspecified) | 0.5218%
Cc1nn(CC(C)C)c(N(C)C)c1CNCCS(C)(=O)=O | 83.1%
COCC(=O)NCc1ccc(-c2ccccc2C(=O)O)cn1 | 56.05%
CCc1ncc(CN[C@@H]2CCCN(C(C)=O)[C@H]2c2ccc(C)s2)cn1.Cl | 15.97%
CSc1nccc(-c2cccc(-c3ccn(CC4COCCO4)n3)c2)n1 (stereo unspecified) | 71.9%
CCC1c2ccc(C)n2CCN1C(=O)Cn1cnc2sc(C)cc2c1=O (stereo unspecified) | 27.93%
Cc1oc(-c2ccsc2)nc1CC(=O)NCC(C)(C)CN(C)C | 3.653%
COc1ccccc1OCCNCCn1cccn1 | 4.031%
CNC(=O)CN1CCC(CN(C)CCSc2ccccc2)CC1 | 4.331%

Structure (SMILES) | Percent Effect
Cc1noc(Cl)c1CC(=O)N1CCCC1Cn1cccn1 (stereo unspecified) | 17.08%
CS(=O)(=O)c1ccc(NCC2CCCO2)c(S(C)(=O)=O)c1 (stereo unspecified) | -21.42%
CC(Nc1nc(-c2ccncc2)nc2c1CCNC2)c1ccccc1 (stereo unspecified) | 16.91%
NC(=O)N1CCC(C(=O)NC2CCc3nccn3C2)CC1 (stereo unspecified) | -11.45%
Cc1ccc(C(=O)N2CCSCC2)cc1NC(C)C | 8.4%
Cc1nnc(NCC2(c3ccccc3)CCC2)c(C#N)c1C | 47.49%
CCOCC(=O)Nc1ncn(Cc2cccc(Br)c2)n1 | -12.98%
COc1ccc(Cl)cc1CCNC(=O)NCc1noc(C)n1 | 15.04%
Cc1ccc(S(=O)(=O)NC(=O)c2c(C)noc2C(C)C)cc1C | 26.09%
N#Cc1cccc(NC2CC(=O)N(Cc3ccccc3Cl)C2)n1 (stereo unspecified) | -13.97%
O=C(Nc1ccnc2ccnn12)c1ccc(N2CCC(O)CC2)cc1 | 85.62%
NC(=O)C1CCN(C(=O)NC2CCc3cc(F)ccc32)CC1 (stereo unspecified) | -2.777%
CC1CCCN(c2ncc(-c3ccccc3F)c(-c3nccn3C)n2)C1 (stereo unspecified) | 50%
Cc1nc(-n2nc(-c3cccs3)cc2N)[nH]c(=O)c1C | 75.1%
COC(=O)CNC(=O)C(C)Oc1ccccc1C(F)(F)F (stereo unspecified) | -2.134%
Cc1cc(=O)n(CC(=O)Nc2ccc(Cl)cc2)nc1C | 13.93%
Cc1n[nH]c(C2CN(CC(=O)NCCC3=CCCCC3)CCO2)n1 (stereo unspecified) | -4.775%
CC1Cc2ccccc2N1Cc1occc1C(=O)NCC(=O)N(C)C (stereo unspecified) | 0.4209%
Cc1cnc(-c2nc(O)c3c(n2)CN(C(=O)C2CCOC2)CC3)cn1 (stereo unspecified) | 13.55%
